# Source: PubChem BioAssay (Tox21)
# Values joined by “and” are separate entries in the source; they are usually repeats but may differ in a detail not shown here. Equal entries are not always repeated. Inconclusive results are not listed. Entries that show only a call come without a potency. A structure can be active in one record and inactive in another. Active and inactive are the calls of the source. Calls come from the whole dose curve; as a rule, active = well fitted curve in the direction sought with a large enough effect in the repeat runs; inconclusive = weak or mixed curves; inactive = no such curve, though single readings can be large; an effect the other way counts as inactive or inconclusive.
# Experiments:
# [1] = A CellTox Green Cytotoxicity Assay to monitor cytotoxicity in HEK293 cells - 32 hour (AID 1224881); note: nearly all actives have a fitted effect of over 40% in size
# Outline: (§1)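 Fluorescence intensity, read at 0, 8, 16, 24, 32 and 40 h of compound treatment, reflected dye binding to DNA of dead HEK293 cells; compounds (23 nL, DMSO) were added 5 h after plating cells with reagent.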
# [2] = A CellTox Green Cytotoxicity Assay to monitor cytotoxicity in HepG2 cells - 0 hour (AID 1224882); note: nearly all actives have a fitted effect of over 35% in size
# Outline: (§2)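 Using 1536-well format, dye-containing HepG2 suspension was seeded, allowed 5 h at 37 C/5% CO2, dosed by pintool with compounds, positive and negative controls, and imaged for fluorescence across 40 h.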
# [3] = A CellTox Green Cytotoxicity Assay to monitor cytotoxicity in HepG2 cells - 32 hour (AID 1224883); note: nearly all actives have a fitted effect of over 50% in size
# Outline: as §2
# [4] = A CellTox Green Cytotoxicity Assay to monitor cytotoxicity in HEK293 cells - 8 hour (AID 1224884); note: nearly all actives have a fitted effect of over 35% in size
# Outline: as §1
# [5] = qHTS RealTime-Glo MT Cell Viability Assay in HEK293 cells - 24 hour (AID 1224886); note: nearly all actives have a fitted effect of over 50% in size
# Outline: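 Cells + reagent dispensed (600 cells/well, HEK293) → 5 h at 37 C/5% CO2 → 23 nL compound in DMSO pinned → 40 h at 37 C → luminescence read at 0, 8, 16, 24, 32, 40 h.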
# [6] = qHTS RealTime-Glo MT Cell Viability Assay in HepG2 cells - 0 hour (AID 1224889); note: nearly all actives have a fitted effect of over 50% in size
# Outline: (§3)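 Real-time, nonlytic viability: 600 HepG2 cells/well mixed with NanoLuc enzyme plus prosubstrate; 5 h settle, compound (DMSO) added by pintool; luminescence monitored over 40 h at 37 C.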
# [7] = A CellTox Green Cytotoxicity Assay to monitor cytotoxicity in HepG2 cells - 8 hour (AID 1224890); note: nearly all actives have a fitted effect of over 45% in size
# Outline: as §2
# [8] = qHTS RealTime-Glo MT Cell Viability Assay in HEK293 cells - 8 hour (AID 1224887); note: nearly all actives have a fitted effect of over 50% in size
# Outline: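 Viable HEK293 cells reduce a cell-permeant prosubstrate; the product diffuses out and is consumed by NanoLuc in the medium to give light. Compounds went in after a 5 h incubation and plates were read over the treatment course.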
# [9] = qHTS RealTime-Glo MT Cell Viability Assay in HepG2 cells - 16 hour (AID 1224885); note: nearly all actives have a fitted effect of over 50% in size
# Outline: as §3
# [10] = A CellTox Green Cytotoxicity Assay to monitor cytotoxicity in HEK293 cells - 16 hour (AID 1224888); note: nearly all actives have a fitted effect of over 35% in size
# Outline: as §1
# Potency is the fitted concentration of half-maximal effect.
SMILES,Potency [1],Potency [2],Potency [3],Potency [4],Potency [5],Potency [6],Potency [7],Potency [8],Potency [9],Potency [10]
Nc1c2ccccc2nc2ccccc12,43.1 µM (active),inactive,12.1 µM (active) and 10.7 µM (active),inactive,7.66 µM (active) and 21.3 µM (active),inactive,inactive,,,
Oc1ccc(Cl)cc1Sc1cc(Cl)ccc1O,43.6 µM (active) and inactive,inactive,48.9 µM (active) and 26.8 µM (active),inactive,19.5 µM (active) and 23.9 µM (active),,inactive,24.5 µM (active),,
CCCC(c1cc(C(C)(C)C)c(O)cc1C)c1cc(C(C)(C)C)c(O)cc1C,49.6 µM (active),inactive,35.1 µM (active),,22.1 µM (active),inactive,,44.2 µM (active),44.2 µM (active),
CC(C)(C)CC(C)(C)c1ccc(OCCOCC[N+](C)(C)Cc2ccccc2)cc1,38.9 µM (active) and 21.3 µM (active),inactive,27.5 µM (active) and 15.1 µM (active),,19.5 µM (active) and 9.52 µM (active),inactive,26.8 µM (active),,54.9 µM (active) and 21.3 µM (active),48.9 µM (active) and 26.8 µM (active)
Cc1cc(=O)oc2cc(N(C)C)ccc12,inactive,inactive,inactive,inactive,,inactive,inactive,inactive,,
NC(=O)CC[C@@H]1NC(=O)[C@H](Cc2ccccc2)NC(=O)[C@H](Cc2ccc(O)cc2)NC(=O)CCSSC[C@@H](C(=O)N2CCC[C@H]2C(=O)N[C@@H](CCCN=C(N)N)C(=O)NCC(N)=O)NC(=O)[C@H](CC(N)=O)NC1=O,inactive,inactive,inactive,,inactive,,inactive,inactive,inactive,inactive
Clc1ccc2cc3ccccc3cc2c1,inactive,inactive,,inactive,,inactive,inactive,,inactive,inactive
CSc1ccc(C(=O)c2[nH]c(=O)[nH]c2C)cc1,,inactive,inactive,inactive,inactive,inactive,inactive,inactive,inactive,inactive
CCC(CN)=C(c1ccccc1)c1ccccc1,inactive,inactive,,inactive,inactive,inactive,inactive,inactive,inactive,inactive
N=C1N=C(N)c2ccccc21,inactive,inactive,,inactive,24.5 µM (active),inactive,inactive,inactive,,inactive
CC[C@@]1(O)C(=O)OCc2c1cc1n(c2=O)Cc2cc3c(CN(C)C)c(O)ccc3nc2-1,,23.9 µM (active),8.49 µM (active),26.8 µM (active),0.0849 µM (active),inactive,23.9 µM (active),inactive,inactive,26.8 µM (active)
O=c1[nH]sc2cc(Cl)ccc12,inactive,inactive,,inactive,,,,inactive,,inactive
CS(=O)(=O)CCNCc1ccc(-c2ccc3ncnc(Nc4ccc(OCc5cccc(F)c5)c(Cl)c4)c3c2)o1,inactive,inactive,,inactive,21.3 µM (active),8.49 µM (active),inactive,21.3 µM (active),21.3 µM (active),inactive
CC(C)(C)C1CCC(CC2=C(O)c3ccccc3C(=O)C2=O)CC1 (stereo unspecified),21.3 µM (active),inactive,,inactive,,,inactive,,inactive,inactive
CC(C)C(C)(C)C(C)(C)C(C)(C)S,inactive,inactive,inactive,,inactive,,inactive,,inactive,
Cc1cc(CCN2CCN(c3nsc4ccccc34)CC2)cc2c1NC(=O)CC2(C)C,49 µM (active),inactive,,,6.92 µM (active),inactive,inactive,21.9 µM (active),54.9 µM (active),
NC(=NCCCCCCN=C(N)/N=C(\N)Nc1ccc(Cl)cc1)/N=C(\N)Nc1ccc(Cl)cc1,19.4 µM (active) [middle of 4 runs],inactive,,35.3 µM (active) and 54.6 µM (active),10.9 µM (active) [middle of 5 runs],inactive,54.6 µM (active),,43.4 µM (active) and 31.5 µM (active) and 24.4 µM (active),
CCCCCCCCOc1ccccc1C(=O)Nc1ccc(C(=O)OCC[N+](C)(CC)CC)cc1,23.9 µM (active),,23.9 µM (active),23.9 µM (active),,,26.8 µM (active),inactive,,23.9 µM (active)
CCCCC(CC)COP(=O)(O)OCC(CC)CCCC (stereo unspecified),43.6 µM (active),inactive,,inactive,,inactive,inactive,inactive,inactive,38.9 µM (active)
CCCCCCCCCOC(=O)c1ccc(O)cc1,38.3 µM (active),inactive,48.3 µM (active),,38.3 µM (active),inactive,inactive,38.3 µM (active),,38.3 µM (active)
N#CSc1ccc(N)c([N+](=O)[O-])c1,inactive,inactive,,inactive,49.3 µM (active),inactive,inactive,,inactive,inactive
CNCc1cc(F)ccc1Oc1ccc(Cl)c(Cl)c1,,inactive,49 µM (active),inactive,38.9 µM (active),,,,49 µM (active),
